Data: PubChem BioAssay (Tox21)
A number with no mark means an inactive call. Results filed as inconclusive are left out. Entries that show only a call come without a potency. Activity calls are given as the source filed them. Unless noted, calls follow the shape of the dose curve; as a rule, active = well fitted curve in the direction sought with a large enough effect in the repeat runs; inconclusive = weak or mixed curves; inactive = no such curve, though single readings can be large; an effect the other way counts as inactive or inconclusive.

How the values were obtained:
[1] = qHTS assay to identify small molecule antagonists of the estrogen related receptor (ERR) signaling pathway from Tox21 library - cell viability counter screen (AID 1224834); also: nearly all actives have a fitted effect of over 30% in size; also: potency is read from the fitted curve at half-maximal effect
Procedure, shortened: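 Seeded ERR cells were rested 6 h at 37 C/5% CO2 before compounds, positive and negative controls or DMSO were added. Incubation continued for 17.5 h, and viability was then quantified by CellTiter-Fluor fluorescence.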

[2] = molecular target: Luciferin 4-monooxygenase (Photinus pyralis) (UniProt P08659); assay: qHTS assay to identify small molecule inhibitors of firefly luciferase (AID 1224835); also: nearly all actives have a fitted effect of over 25% in size; also: potency is read from the fitted curve at half-maximal effect
Sequence of Luciferin 4-monooxygenase (Photinus pyralis) (P08659 whole entry, looked up): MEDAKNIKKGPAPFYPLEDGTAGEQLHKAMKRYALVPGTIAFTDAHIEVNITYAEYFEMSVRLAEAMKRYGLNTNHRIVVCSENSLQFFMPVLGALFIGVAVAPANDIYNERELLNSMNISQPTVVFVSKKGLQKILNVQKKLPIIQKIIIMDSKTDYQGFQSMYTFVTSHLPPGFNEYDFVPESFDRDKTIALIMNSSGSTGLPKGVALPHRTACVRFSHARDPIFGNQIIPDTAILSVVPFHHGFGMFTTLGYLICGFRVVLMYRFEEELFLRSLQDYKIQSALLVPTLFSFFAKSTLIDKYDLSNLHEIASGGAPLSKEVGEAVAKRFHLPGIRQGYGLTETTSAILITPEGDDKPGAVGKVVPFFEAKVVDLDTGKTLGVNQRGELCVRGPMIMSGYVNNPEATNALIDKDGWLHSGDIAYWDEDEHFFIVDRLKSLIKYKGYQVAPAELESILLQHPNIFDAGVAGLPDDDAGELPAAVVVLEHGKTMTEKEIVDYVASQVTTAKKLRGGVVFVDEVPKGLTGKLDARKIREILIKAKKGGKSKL
Procedure, shortened: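 Inhibition of purified Photinus luciferase is measured by luminescence. Substrate levels (D-luciferin, ATP) sit at their KM values. Each compound is tested in a concentration series.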

[3] = qHTS assay to identify small molecule agonists of the constitutive androstane receptor (CAR) signaling pathway - cell viability counter screen (AID 1224836); also: nearly all actives have a fitted effect of over 45% in size; also: potency is read from the fitted curve at half-maximal effect
Procedure, shortened: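 23 h treatment, 37 C, 5% CO2. Cell line: HepG2 stably expressing hCAR with a CYP2B6-2.2kb construct. Co-treatment: PK11195, 0.75 uM final. Read-out: CellTiter-Fluor fluorescence intensity.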

[4] = qHTS assay to identify small molecule antagonists of the constitutive androstane receptor (CAR) signaling pathway - cell viability counter screen (AID 1224837); also: nearly all actives have a fitted effect of over 45% in size; also: potency is read from the fitted curve at half-maximal effect
Procedure, shortened: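 To flag cytotoxic false antagonists, HepG2 hCAR/CYP2B6-2.2kb cells were treated 23 hr with 15-concentration compound series and 50 nM CITCO at 37 C/5% CO2; CellTiter-Fluor fluorescence was the measured end point.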

[5] = molecular target: Nuclear receptor subfamily 1 group I member 3 (Homo sapiens) (UniProt Q14994); assay: qHTS assay to identify small molecule antagonists of the constitutive androstane receptor (CAR) signaling pathway (AID 1224838);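 also: HepG2 cells stably expressing hCAR with CYP2B6 luciferase reporter stimulated by CITCO; nearly all actives have a fitted effect of over 40% in size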; also: potency is read from the fitted curve at half-maximal effect
Sequence of Nuclear receptor subfamily 1 group I member 3 (Homo sapiens) (Q14994 whole entry, looked up): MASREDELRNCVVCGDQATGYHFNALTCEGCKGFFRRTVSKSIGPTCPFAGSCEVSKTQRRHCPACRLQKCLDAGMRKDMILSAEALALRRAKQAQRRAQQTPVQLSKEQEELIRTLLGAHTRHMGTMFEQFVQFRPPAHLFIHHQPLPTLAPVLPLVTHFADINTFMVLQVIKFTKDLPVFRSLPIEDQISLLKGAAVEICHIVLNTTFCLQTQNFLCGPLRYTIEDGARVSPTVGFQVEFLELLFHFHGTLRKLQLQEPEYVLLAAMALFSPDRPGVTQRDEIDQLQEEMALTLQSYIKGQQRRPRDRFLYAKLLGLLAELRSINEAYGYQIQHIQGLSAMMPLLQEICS
Procedure, shortened: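 Human hepatoma HepG2 cells expressing hCAR and a CYP2B6 promoter (2.2 kb) luciferase construct; compound titration (15 points) with 50 nM CITCO final, 24 h at 37 C/5% CO2; luminescence via ONE-Glo after 30 min at room temperature.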

[6] = molecular target: Nuclear receptor subfamily 1 group I member 3 (Homo sapiens) (UniProt Q14994); assay: qHTS assay to identify small molecule agonists of the constitutive androstane receptor (CAR) signaling pathway (AID 1224839); also: nearly all actives have a fitted effect of over 15% in size; also: potency is read from the fitted curve at half-maximal effect;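 as to activation: HepG2 cells stably carrying human CAR and a CYP2B6 luciferase reporter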
Procedure, shortened: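 Compounds tested at 15 concentrations on HepG2 cells stably harbouring hCAR and CYP2B6-2.2kb reporter constructs, co-treated with PK11195 (0.75 uM final), 24 h at 37 C; luminescent reporter signal quantified.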

[7] = qHTS assay to identify small molecule antagonists of the estrogen related receptor signaling pathway with the pleiotropic PPARgamma coactivator (PGC) from Tox21 10K library - cell viability counter screen (AID 1224840; active = well fitted cell-killing curve with a large enough effect in the repeat runs, not every such curve was filed as active; also: nearly all actives have a fitted effect of over 40% in size; also: potency is read from the fitted curve at half-maximal effect)
Procedure, shortened: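 Seeded PGC/ERR cells (2,000/well, 6 h, 37 C/5% CO2) get compound by pin tool; 17.5 h incubation at 37 C; CellTiter-Fluor added, 30 min, fluorescence measured.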

[8] = qHTS assay to identify small molecule agonists of the estrogen related receptor signaling pathway with the pleiotropic PPARgamma coactivator (PGC) from Tox21 10K library (AID 1224842); also: nearly all actives have a fitted effect of over 15% in size; also: potency is read from the fitted curve at half-maximal effect
Procedure, shortened: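 Luminescence from One-Glo (30 min, room temperature) measured after PGC/ERR cells had 18 h at 37 C with pinned compound (23 nL in DMSO). Cells had been seeded at 2,000 per well and pre-incubated 6 h.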

[9] = molecular target: Thyrotropin receptor (Homo sapiens) (UniProt P16473); assay: qHTS assay to identify small molecule agonists of the thyroid stimulating hormone receptor (TSHR) signaling pathway (AID 1224843; calls by dose curve; also: nearly all actives have a fitted effect of over 45% in size)
Sequence of Thyrotropin receptor (Homo sapiens) (P16473 whole entry, looked up): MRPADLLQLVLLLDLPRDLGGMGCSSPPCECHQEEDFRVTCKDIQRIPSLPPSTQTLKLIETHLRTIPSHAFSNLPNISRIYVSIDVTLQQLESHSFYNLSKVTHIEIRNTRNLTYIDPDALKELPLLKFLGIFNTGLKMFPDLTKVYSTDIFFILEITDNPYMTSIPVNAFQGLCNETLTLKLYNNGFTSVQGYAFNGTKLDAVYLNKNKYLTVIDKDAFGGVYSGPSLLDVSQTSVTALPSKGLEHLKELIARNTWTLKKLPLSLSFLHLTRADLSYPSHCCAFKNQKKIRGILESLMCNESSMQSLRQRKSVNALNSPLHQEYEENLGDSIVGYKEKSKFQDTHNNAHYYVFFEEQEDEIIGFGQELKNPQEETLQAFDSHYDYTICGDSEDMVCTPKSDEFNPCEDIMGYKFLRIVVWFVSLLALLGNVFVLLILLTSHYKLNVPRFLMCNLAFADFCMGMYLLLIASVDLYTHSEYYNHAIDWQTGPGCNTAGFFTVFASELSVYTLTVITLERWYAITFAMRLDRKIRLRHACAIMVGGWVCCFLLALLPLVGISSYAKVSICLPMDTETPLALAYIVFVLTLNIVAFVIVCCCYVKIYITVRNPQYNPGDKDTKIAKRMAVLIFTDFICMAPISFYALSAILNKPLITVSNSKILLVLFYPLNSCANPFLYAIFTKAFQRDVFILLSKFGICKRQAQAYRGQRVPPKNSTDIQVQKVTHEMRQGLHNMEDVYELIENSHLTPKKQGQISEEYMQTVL
Procedure, shortened: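 Agonist activity read as cAMP rise via d2/cryptate HTRF competition, 1 h room-temperature detection, in HEK293 cells expressing TSHR. Fifteen-point titrations, each run in triplicate, with a 30 min room-temperature incubation beforehand.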

[10] = qHTS assay to identify small molecule agonists of the hypoxia (HIF-1) signaling pathway - cell viability counter screen (AID 1224844; calls by dose curve; also: nearly all actives have a fitted effect of over 50% in size; also: potency is read from the fitted curve at half-maximal effect)
Procedure, shortened: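 HRE-bla ME-180; 0.5% dFBS; cpd 17 h, 37C, 5% CO2; CellTiter-Glo lum., 30 min RT, post-FRET read, same wells.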

[11] = qHTS assay to identify small molecule agonists of H2AX (AID 1224845; active = well fitted activation curve with a large enough effect in the signal ratio in the repeat runs, not every such curve was filed as active; the % refers to the signal ratio)
Procedure, shortened: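 Phospho-H2AX Ser139 measured by HTRF (ex 320 nm; em 665 and 620 nm) after 24 hr antibody incubation. Compounds, 15 concentrations, 0.76% DMSO, were applied to CHO-K1 cells for 3hr at 37C before lysis.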

[12] = qHTS assay to identify small molecule agonists of the hypoxia (HIF-1) signaling pathway (AID 1224846; active = well fitted activation curve with a large enough effect in the signal ratio in the repeat runs, not every such curve was filed as active; the % refers to the signal ratio)
Procedure, shortened: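 Reporter induction in HRE-bla ME-180 cells is taken as agonism: cells sit 5 hrs after plating, receive compounds or DMSO only, incubate 17 hrs at 37C under 5% CO2, and are loaded with CCF4-AM for beta-lactamase FRET measurement.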

[13] = qHTS assay to identify small molecule agonists of H2AX - cell viability counter screen (AID 1224847; calls by dose curve; also: nearly all actives have a fitted effect of over 30% in size; also: potency is read from the fitted curve at half-maximal effect)
Procedure, shortened: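 Compounds tested at 15 concentrations were incubated 3 hr at 37C with wild-type CHO-K1 cells; cellular ATP-based luminescence (CellTiter-Glo) indicated viability.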

[14] = qHTS assay to identify small molecule antagonists of the estrogen related receptor (ERR) signaling pathway from Tox21 library (AID 1224848); also: nearly all actives have a fitted effect of over 50% in size; also: potency is read from the fitted curve at half-maximal effect
Procedure, shortened: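 Luciferase luminescence (ONE-Glo, 30 min room temperature) was the read-out. Cells of the NTP-supplied ERR line, 2,000 per well, were given 6 h at 37 C before compound addition in DMSO and 18 h exposure at 37 C.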

[15] = qHTS RealTime-Glo MT Cell Viability Assay in HepG2 cells - 24 hour (AID 1224867); also: nearly all actives have a fitted effect of over 50% in size
Procedure, shortened: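 Compound treatment began 5 h after plating HepG2 cells (600/well) with NanoLuc luciferase and prosubstrate. Plates stayed at 37 C for 40 h; luminescence was captured at six time points, 0 h through 40 h.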

[16] = qHTS RealTime-Glo MT Cell Viability Assay in HEK293 cells - 32 hour (AID 1224868); also: top concentration of the series differs between compounds; nearly all actives have a fitted effect of over 50% in size
Procedure, shortened: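 Quantitative high-throughput screen of the Tox21 10K library in HEK293: cells and RealTime-Glo reagents plated together, compound added at 5 h, luminescence monitored through 40 h at 37 C.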

[17] = A CellTox Green Cytotoxicity Assay to monitor cytotoxicity in HEK293 cells - 0 hour (AID 1224869); also: nearly all actives have a fitted effect of over 50% in size
Procedure, shortened: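 Tox21 screen in HEK293: membrane-impermeant cyanine dye fluoresces on binding dead-cell DNA; compound pinned 5 h post-seeding, plates held at 37 C, signal read repeatedly through 40 h.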

[18] = qHTS assay to identify small molecule antagonists of the estrogen related receptor signaling pathway with the pleiotropic PPARgamma coactivator (PGC) from Tox21 10K library (AID 1224841; call rule not given here; also: potency is read from the fitted curve at half-maximal effect)
Procedure, shortened: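 Test chemicals dissolved in DMSO were applied to pre-incubated (6 h) PGC/ERR cells at 2,000 cells/well for an 18 h, 37 C treatment; reporter luminescence was then read using One-Glo.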

[19] = qHTS assay to identify small molecule agonists of the estrogen related receptor (ERR) signaling pathway from Tox21 library (AID 1224849; calls by dose curve; also: nearly all actives have a fitted effect of over 15% in size); settings: ERR reporter cell line, ONE-Glo luciferase, 18 h; at 92.4 µM (top of the series) unless noted
Procedure, shortened: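 Tox21 compounds tested for ERR agonism in an NTP reporter cell line: 18 h treatment at 37 C, then ONE-Glo luminescence.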

Compound | Potency [1] | Potency [2] | Potency [3] | Potency [4] | Potency [5] | Potency [6] | Potency [7] | Potency [8] | Potency [9] | Potency [10] | Potency [11] | outcome [12] | Potency [13] | Potency [14] | Potency [15] | Potency [16] | Potency [17] | Potency [18] | activity change, positive = activation [19]
Cc1c[nH]c2ccccc12 | inactive | inactive | inactive | inactive | inactive | inactive | inactive | inactive | inactive | inactive | inactive | inactive | inactive | inactive | inactive | inactive | inactive | – | –
FC(F)(F)C(F)(F)C(F)(F)C(F)(F)CCI | inactive | inactive | inactive | inactive | inactive | inactive | inactive | – | inactive | inactive | inactive | inactive | inactive | – | inactive | inactive | inactive | – | –
CC(=O)OCC1=C(C(=O)O)N2C(=O)[C@@H](NC(=O)CSc3ccncc3)[C@H]2SC1 | inactive | inactive | inactive | inactive | inactive | inactive | inactive | inactive | – | inactive | inactive | – | inactive | inactive | inactive | inactive | inactive | inactive | 0.532% [at 42.5 µM]
Cc1c(C2(c3cc(Br)c(O)c(Br)c3C)OS(=O)(=O)c3ccccc32)cc(Br)c(O)c1Br | 14.9 µM (active) | 8.67 µM (active) | 14.9 µM (active) | 18.8 µM (active) | 11.8 µM (active) | inactive | 18.8 µM (active) | inactive | – | 16.9 µM (active) | – | inactive | 9.77 µM (active) | 11.8 µM (active) | inactive | inactive | inactive | 11.8 µM (active) | -68%
COC(=O)CC(C(C)=O)C(=O)OC (stereo not given) | inactive | inactive | inactive | inactive | inactive | inactive | inactive | – | inactive | inactive | inactive | inactive | inactive | – | inactive | inactive | inactive | – | –
CC[C@@H](CO)NCCN[C@@H](CC)CO | inactive | inactive | inactive | inactive | inactive | inactive | inactive | inactive | – | inactive | inactive | – | inactive | inactive | inactive | inactive | inactive | inactive | –
CCN(Cc1cccc(S(=O)(=O)O)c1)c1ccc(C(=C2C=CC(=[N+](CC)Cc3cccc(S(=O)(=O)O)c3)C=C2)c2ccccc2S(=O)(=O)[O-])cc1 | 30.7 µM (active) | 20.1 µM (active) | 34.5 µM (active) | 34.5 µM (active) | 15.4 µM (active) | inactive | 27.4 µM (active) | inactive | – | – | – | inactive | 25.4 µM (active) | 15.4 µM (active) | inactive | inactive | inactive | 8.67 µM (active) | -48.9% [at 42.5 µM]
O=C(Oc1ccccc1)c1ccc2ccccc2c1O | inactive | 2.52 µM (active) | inactive | inactive | inactive | 54.5 µM (active) | inactive | 9.69 µM (active) | – | inactive | inactive | inactive | – | inactive | inactive | inactive | inactive | inactive | 116% (active)
